Assay results as given in PubChem BioAssay (NCATS).
Results filed as inconclusive are left out. Values without a mark were called inactive. Calls of active or inactive are those of the source. Calls follow the shape of the dose curve; as a rule, active = well fitted curve in the direction sought with a large enough effect; inconclusive = small, poorly fitted or top-dose-only effect, or another doubt; inactive = no such curve, though single readings can be large; an effect the other way counts as inactive or inconclusive.

system: Zika virus NS2B-NS3 protease; assay: Primary screen GU AMC qHTS for Zika virus inhibitors (AID 1347154); details: Zika NS2B-NS3 unlinked protease, AMC fluorogenic substrate; series mostly up to 54.1 µM; activity change, negative = inhibition: at the top concentration; also: nearly all actives have a fitted effect of over 70% in size;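 as to activity change, negative = inhibition: 0% = no-inhibitor control and -100% = no-enzyme control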
How it was run: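 Unlinked Zika NS2B hydrophilic domain/NS3 protease domain noncovalent complex (25 nM final) in 10 mM Tris-HCl pH 8.0, 0.01% Tween 20, with AMC peptide substrate. Fluorescence (ex 340, em 450 nm) change over 15 min, room temperature; percent inhibition fitted to 4-parameter Hill equation.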
Potency is read from the fitted curve at half-maximal effect.

SMILES	activity change, negative = inhibition [%]	Potency
Nc1ccc(C(=O)Nc2cccc(-c3nc(N4CCOCC4)c4oc5ncccc5c4n3)c2)cn1	-20.6	
Nc1ccn(C2CO[C@H](CO)O2)c(=O)n1 (some centres not stated)	-3.39	
Oc1ccc([C@@H]2Oc3ccc(O)cc3[C@@H]3CCC[C@@H]32)cc1	-6.85	
Cc1ccccc1C(=O)Nc1ccc(C(=O)N2CCCC(O)c3cc(Cl)ccc32)c(C)c1 (configuration not stated)	-8.05	
CC(C)n1cnc2c(NCCc3ccc(O)cc3)nc(-c3csc4ccccc34)nc21	-22.3	
CCc1ccc(C(=O)Nc2cc(CN3CCN(C)CC3)cc(C(F)(F)F)c2)cc1C#Cc1cnc2ccnn2c1	-7.67	
CC1=C(C(=O)Nc2cc3cn[nH]c3cc2F)C(c2ccc(Cl)cc2F)N=C(c2ccnc(Cl)c2)N1 (configuration not stated)	6.51	
CN(C)CC(=O)N1CCC(c2ccc(NC(=O)c3ncc(C#N)[nH]3)c(C3=CCCCC3)c2)CC1	3.53	
CC(=CC(=O)Nc1ccccc1C(=O)O)c1ccc2ccccc2c1	-21.2	
C[N+]1(C)[C@@H]2C[C@@H](OC(=O)C(O)(c3cccs3)c3cccs3)C[C@H]1[C@@H]1O[C@@H]12	10.7	
N[C@H]1CN(c2c(F)cc3c(=O)c(C(=O)O)cn(C4C[C@@H]4F)c3c2Cl)CC12CC2 (some centres not stated)	-12.5	
O=c1c(O)c(-c2ccc(O)c(O)c2)oc2cc(O)ccc12		17.1 µM (active)
Cn1cnc2c(F)c(Nc3ccc(Br)cc3F)c(C(=O)NOCCO)cc21	24.6	
CCCCOc1ccc(C(=O)Nc2ccc(F)cc2F)cc1	-14.5	
OCCNC1CCCc2c1[nH]c1ccc(-c3ccccc3)cc21 (configuration not stated)	-4.43	
COc1cc(CCc2cc(NC(=O)c3ccc(N4C[C@@H](C)N[C@@H](C)C4)cc3)n[nH]2)cc(OC)c1	18	
c1ccc2c(Oc3nc(Nc4ccc(N5CCOCC5)cc4)c4ncn(C5CCCCC5)c4n3)cccc2c1	110	
CC(C)N(CC[C@H](c1ccccc1)c1cc(CO)ccc1O)C(C)C	14.9	

SMILES	activity change, negative = inhibition [%]	Potency
c1cncc(CN2CCC(n3ncc4c(N5CCOCC5)nc(-c5ccc6[nH]ccc6c5)nc43)CC2)c1	4.03	
O=C(Nc1ccc(Oc2ccnc3[nH]ccc23)c(F)c1)c1cccn(-c2ccc(F)cc2)c1=O	8.21	
N#Cc1ccc(COC[C@H]2O[C@@H](n3c(NCc4ccc(Cl)c(Cl)c4)nc4c(N)ncnc43)[C@@H](O)[C@@H]2O)cc1	7.32	
Cc1cncc2cccc(S(=O)(=O)N3CCCN(C(=O)CN)C[C@@H]3C)c12	15.2	
CCn1c(=O)c2c(nc(C=Cc3ccc(OC)c(OC)c3)n2C)n(CC)c1=O	-2.68	
FC(F)(F)c1ccc(Nc2nc3ccc(Oc4ccnc(-c5ncc(C(F)(F)F)[nH]5)c4)cc3[nH]2)cc1	-12	
C=C(C)[C@@H]1CC[C@]2(C(=O)O)CC[C@]3(C)[C@H](CC[C@@H]4[C@@]5(C)CC[C@H](O)C(C)(C)[C@@H]5CC[C@]43C)[C@@H]12	2.34	
CC(O)(C#Cc1ccc2c(c1)N(c1nc(N)ncc1Cl)CC2)c1nccs1 (configuration not stated)	-2.32	
C[C@H](NC(=O)[C@@H](O)c1cc(F)cc(F)c1)C(=O)N[C@@H]1C(=O)N(C)c2ccccc2-c2ccccc21	0.499	
CCC[C@H]1C[C@H](C(=O)N[C@@H]([C@@H]2O[C@@H](SC)[C@@H](O)[C@@H](O)[C@@H]2O)[C@H](C)Cl)N(C)C1	11.4	
CCOc1cc2c(c(F)c1OCC)C(=N)N(CC(=O)c1cc(N3CCOCC3)c(OC)c(C(C)(C)C)c1)C2	-10.6	
CCCCCCCCCCCC(CC1OC(=O)C1CCCCCC)OC(=O)C(CC(C)C)NC=O (configuration not stated)	-10.3	
C[C@H](O)[C@@H]1C(=O)N2C(C(=O)O)=C(S[C@@H]3CN[C@H](CNS(N)(=O)=O)C3)[C@@H](C)[C@@H]12	18.9	
C[C@@H](Cc1cc2c(c(C(N)=O)c1)N(CCCO)CC2)NCCOc1ccccc1OCC(F)(F)F	-9.48	
Cn1cc(-c2ccc3ncc(Cc4ccc5ncccc5c4)n3n2)cn1	304	
C[C@](Cc1c[nH]c2ccccc12)(NC(=O)OC1C2CC3CC(C2)CC1C3)C(=O)NC[C@H](NC(=O)CCC(=O)O)c1ccccc1 (some centres not stated)	-14.7	
CN1CCc2c(c3ccccc3n2Cc2ccc(C(=O)NO)cc2)C1	-0.741	

system: Zika virus NS2B-NS3 protease (unlinked complex); assay: Primary screen GU Rhodamine qHTS for Zika virus inhibitors: Unlinked NS2B-NS3 protease assay (AID 1347159); details: Recombinant ZIKV NS2B-NS3 protease, Rhodamine110 substrate fluorescence; series mostly up to 107 µM; activity change, negative = inhibition: at the top concentration; also: nearly all actives have a fitted effect of over 60% in size; as to activity change, negative = inhibition: % is scaled to controls: 0 for no effect and ±100 for the full control effect
How it was run: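 Buffer 10 mM Tris-HCl pH 8.0, 0.01% Tween 20. Unlinked protease 25 nM; compound preincubation 15 min, RT, protected from light. Substrate Rhod110, 1.5 microM; ~15% conversion in 15 min.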

SMILES	activity change, negative = inhibition [%]	Potency
Nc1ccn(C2CO[C@H](CO)O2)c(=O)n1 (some centres not stated)	0.526	
Cc1ccccc1C(=O)Nc1ccc(C(=O)N2CCCC(O)c3cc(Cl)ccc32)c(C)c1 (configuration not stated)	68	
CCc1ccc(C(=O)Nc2cc(CN3CCN(C)CC3)cc(C(F)(F)F)c2)cc1C#Cc1cnc2ccnn2c1	-65	
CC1=C(C(=O)Nc2cc3cn[nH]c3cc2F)C(c2ccc(Cl)cc2F)N=C(c2ccnc(Cl)c2)N1 (configuration not stated)	-6.28	
Cc1coc2c1C(=O)C(=O)c1c-2ccc2c(C)cccc12		35.5 µM (active)
C[N+]1(C)[C@@H]2C[C@@H](OC(=O)C(O)(c3cccs3)c3cccs3)C[C@H]1[C@@H]1O[C@@H]12	7.53	
N[C@H]1CN(c2c(F)cc3c(=O)c(C(=O)O)cn(C4C[C@@H]4F)c3c2Cl)CC12CC2 (some centres not stated)	0	
Cn1cnc2c(F)c(Nc3ccc(Br)cc3F)c(C(=O)NOCCO)cc21	1.92	
CCCCOc1ccc(C(=O)Nc2ccc(F)cc2F)cc1	-0.361	
OCCNC1CCCc2c1[nH]c1ccc(-c3ccccc3)cc21 (configuration not stated)	203	
COc1cc(CCc2cc(NC(=O)c3ccc(N4C[C@@H](C)N[C@@H](C)C4)cc3)n[nH]2)cc(OC)c1	93.2	
c1ccc2c(Oc3nc(Nc4ccc(N5CCOCC5)cc4)c4ncn(C5CCCCC5)c4n3)cccc2c1	49.5	
c1cncc(CN2CCC(n3ncc4c(N5CCOCC5)nc(-c5ccc6[nH]ccc6c5)nc43)CC2)c1	37.8	
O=C(Nc1ccc(Oc2ccnc3[nH]ccc23)c(F)c1)c1cccn(-c2ccc(F)cc2)c1=O	21.7	
CCc1nc(-c2cccc(C)c2)c(-c2ccnc(NC(=O)c3ccccc3)c2)s1	48	
Cc1cncc2cccc(S(=O)(=O)N3CCCN(C(=O)CN)C[C@@H]3C)c12	17.7	
CCC[C@H]1C[C@H](C(=O)N[C@@H]([C@@H]2O[C@@H](SC)[C@@H](O)[C@@H](O)[C@@H]2O)[C@H](C)Cl)N(C)C1	-0.48	
CCOc1cc2c(c(F)c1OCC)C(=N)N(CC(=O)c1cc(N3CCOCC3)c(OC)c(C(C)(C)C)c1)C2	171	
C[C@H](O)[C@@H]1C(=O)N2C(C(=O)O)=C(S[C@@H]3CN[C@H](CNS(N)(=O)=O)C3)[C@@H](C)[C@@H]12	-8.05	
C[C@@H](Cc1cc2c(c(C(N)=O)c1)N(CCCO)CC2)NCCOc1ccccc1OCC(F)(F)F	6.51	
Cn1cc(-c2ccc3ncc(Cc4ccc5ncccc5c4)n3n2)cn1	-19.6	
CN1CCc2c(c3ccccc3n2Cc2ccc(C(=O)NO)cc2)C1	-7.84	
